This is a sample that favours compounds with a hit; in the whole collection about 5.9% have one here.
GLP1R cytotox: qHTS of GLP-1 Receptor Inverse Agonists: Cytotox Screen; HEK293 cAMP-luciferase reporter cells, luminescence, 24 h; Potency, µM (series often up to 38.3 µM), most hits filed as inhibitors; hit rate 0.13% among 410,000; AID 624418, 2012;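 further: loss of luciferase light is scored as toxicity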
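Here, cytotoxicity is scored as loss of luminescence. The MLSMR collection was tested on cells seeded in medium containing 10% Nu serum, with a 24 hr compound exposure preceded by 12 hours of culture.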
GLP1R inv ag: qHTS of GLP-1 Receptor Inverse Agonists (Inhibition Mode); Potency, µM (top dose mostly 38.3 µM), most hits filed as inhibitors; Glucagon-like peptide 1 receptor (Homo sapiens), P43220; HEK293 GLP-1R CRE-luciferase, luminescence, 24 h; GLP-1R form is constitutively active; hit rate 1.6% among 410,000; AID 624417, 2012; further: nearly all actives have a fitted effect of over 55% in size
Target sequence (P43220 whole entry, looked up): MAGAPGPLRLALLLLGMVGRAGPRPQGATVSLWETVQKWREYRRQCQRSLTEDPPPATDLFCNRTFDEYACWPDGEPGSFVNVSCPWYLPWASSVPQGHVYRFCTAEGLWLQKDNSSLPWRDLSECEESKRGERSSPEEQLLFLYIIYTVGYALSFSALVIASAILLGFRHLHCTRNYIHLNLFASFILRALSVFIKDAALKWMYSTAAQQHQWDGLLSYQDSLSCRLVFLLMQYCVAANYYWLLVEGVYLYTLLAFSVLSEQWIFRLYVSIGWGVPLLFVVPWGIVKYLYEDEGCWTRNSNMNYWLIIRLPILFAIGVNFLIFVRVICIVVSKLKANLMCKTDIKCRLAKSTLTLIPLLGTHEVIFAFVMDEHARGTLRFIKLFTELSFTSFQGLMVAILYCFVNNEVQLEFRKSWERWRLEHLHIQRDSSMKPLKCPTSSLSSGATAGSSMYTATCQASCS
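HEK293 cells stably co-expressing constitutively active GLP-1R and a cAMP-responsive luciferase reporter were seeded in DMEM with 10% Nu serum, given compounds after 12 h, and incubated 24 h at 37 deg C. Luminescence was then read.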
VP16 counter: VP16 counterscreen qHTS for inhibitors of ROR gamma transcriptional activity; hit rate 3.5% among 310,000; Potency, µM (titrated, usually from 53.6 µM), most hits filed as inhibitors; Drosophila S2 Gal4-VP16 UAS-luciferase, luminescence, 20 h;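 further: Gal4-VP16 expression switched on by copper sulfate through the metallothionein promoter; nearly all actives have a fitted effect of over 50% in size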
RORg inh: qHTS for inhibitors of ROR gamma transcriptional activity; Drosophila S2 Gal4-RORgamma UAS-luciferase reporter, 20 h; Potency, µM (doses to about 53.6 µM), usual class: inhibitors; hit rate 5.4% among 310,000; further: nearly all actives have a fitted effect of over 60% in size
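ROR gamma transcriptional activity was tracked as Gal4-UAS luciferase output in stably transfected Drosophila Schneider cells, with compound added 1 hr before 700 uM copper sulfate induction and a 20 hr ambient-temperature incubation.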
GLP1R ag: qHTS of GLP-1 Receptor Agonists; Glucagon-like peptide 1 receptor (Homo sapiens), P43220; HEK293 GLP-1R CRE-luciferase, luminescence, 4-6 h; cells express a hypersensitive GLP-1R form; Potency, µM (titrated, usually from 45.6 µM), hits mostly activators; hit rate 0.007% among 380,000
Each line names hits and unclear results; the compound was inactive in the other large screens; ! = a repeat was not active. The call rests on the fitted dose curve; in most records, active means well fitted curve in the direction sought with a large enough effect; inconclusive means small, poorly fitted or top-dose-only effect, or another doubt; inactive means no such curve, though single readings can be large; an effect the other way counts as inactive or inconclusive.

CCOC(=O)c1ccc(NC(=O)C2(S(=O)(=O)c3ccc(Cl)cc3)CC2)cc1	GLP1R inv ag inconclusive (no result: VP16 counter, RORg inh, GLP1R ag)
Cc1cc(NCCCCO)n2c(nc3ccccc32)c1C#N	none
C=CCNC(=S)NNc1nc2sc3c(c2c(=O)[nH]1)CC(C)(C)OC3	VP16 counter 10µM, RORg inh 5.62µM
CCOc1ccc(CN2CCC(n3nccc3NC(=O)CCCc3ccccc3)CC2)cc1	GLP1R inv ag inconclusive
Cc1cccc(NC(=O)/C=C/c2cccs2)n1	VP16 counter 22µM, RORg inh inconclusive
CC(C)CCn1c(=O)c2sccc2n2c(CCCC(=O)NCc3ccc(F)cc3)nnc12	none (no result: VP16 counter, RORg inh, GLP1R ag)
CNC(=O)c1cc2c(=O)n3cc(C)ccc3nc2n(Cc2ccco2)c1=N	VP16 counter inconclusive, RORg inh 11µM (no result: GLP1R cytotox, GLP1R inv ag, GLP1R ag)
COc1ccc(OC)c(CNc2ncnc3c2nc2n3CCCC2)c1	GLP1R inv ag inconclusive (no result: VP16 counter, RORg inh, GLP1R ag)
c1ccc(CCn2cnc3ccccc32)cc1	VP16 counter inconclusive, RORg inh 13µM
Cc1cccnc1Nc1nc(-c2ccc(O)c(O)c2)cs1	VP16 counter 7.1µM
CCN1C(=S)N[C@@H](CCc2ccccc2)C(C(=O)OC)=C1C	GLP1R inv ag inconclusive, VP16 counter inconclusive, RORg inh 4.5µM!
Cc1[nH]c2ccccc2c1/C=N/Nc1nc2ccccc2[nH]1	GLP1R inv ag inconclusive
Cc1nn(-c2ccccn2)c2c1C(c1c(F)cccc1Cl)C1=C(N2)c2ccccc2C1=O (centres undefined)	VP16 counter 7.9µM, RORg inh 1.6µM (no result: GLP1R cytotox, GLP1R inv ag, GLP1R ag)
Cc1ccc(NC(=S)Nc2ccc3cn[nH]c3c2)cc1C	VP16 counter 5µM, RORg inh 13µM
Cc1oc(-c2ccc(Cl)cc2)nc1CS(=O)CC(=O)NCc1ccccc1 (centres undefined)	GLP1R inv ag inconclusive
CC(=C/c1ccccc1)/C=N/NC(=O)c1nnn(-c2nonc2N)c1CN1CCC(C)CC1	GLP1R inv ag 4µM, RORg inh inconclusive
COc1ccc(NC(=O)CSc2nncn3c2cc2occc23)c(OC)c1	none (no result: VP16 counter, RORg inh, GLP1R ag)
Cc1ccc(Cn2c(C)c(CNC3CCCCC3)c(C(=O)O)c2C)cc1	none (no result: VP16 counter, RORg inh, GLP1R ag)
O=C(COC(=O)c1cccc(S(=O)(=O)N2CCCCCC2)c1)Nc1ccccc1C(F)(F)F	none (no result: VP16 counter, RORg inh)
COC(=O)c1c(NC(=O)c2ccc([N+](=O)[O-])o2)sc2c1CCN(C(C)C)C2	GLP1R cytotox inconclusive, GLP1R inv ag inconclusive, VP16 counter inconclusive, RORg inh inconclusive
CC1CCN(Cc2c(C(=O)N/N=C/c3ccccc3O)nnn2-c2nonc2N)CC1	GLP1R inv ag inconclusive, VP16 counter 7.9µM, RORg inh 10µM
Cc1cc(OCCNCCO)cc(C)c1Cl	GLP1R inv ag 8.9µM
c1ccc(C(Cc2nc(-c3ccccn3)no2)c2ccccc2)cc1	GLP1R inv ag 10µM, VP16 counter inconclusive, RORg inh inconclusive
Cc1[nH]c2ccccc2c1C(=O)COC(=O)C1CC(O)CN1S(=O)(=O)c1ccc(Cl)cc1 (centres undefined)	GLP1R inv ag inconclusive (no result: VP16 counter, RORg inh)
Cc1ccc(CNC(=O)CN2C(=O)CCc3cc(S(=O)(=O)N4CCCCC4)ccc32)cc1	none (no result: VP16 counter, RORg inh, GLP1R ag)
C=C(CC1([C@@H](NP(=O)(c2ccccc2)c2ccccc2)[C@H]2C[C@@H]2CCCC)CC1)c1cccc(OC)c1	VP16 counter inconclusive (no result: GLP1R cytotox, GLP1R inv ag, GLP1R ag)
CCn1cc(C(=O)NC2CCCc3c2cnn3-c2cccc(C)c2C)cn1 (centres undefined)	VP16 counter 1.3µM (no result: GLP1R cytotox, GLP1R inv ag, GLP1R ag)
O=C(NC(=S)Nc1cccc2ncccc12)c1ccco1	RORg inh inconclusive
O=c1[nH]c2ccc(NCc3ccc(-c4cccc(Cl)c4)o3)cc2[nH]1	none (no result: VP16 counter, RORg inh, GLP1R ag)
CCc1ccc(CN2CCC(C(=O)Nc3cccc(-c4nnc(C)s4)c3)CC2)o1	GLP1R inv ag inconclusive, RORg inh inconclusive
Cc1cc(C)n(CC(=O)Nc2cc(F)ccc2F)c(=O)c1C#N	none (no result: VP16 counter, RORg inh)
COc1cccc(CC(=O)Nc2cc(C(F)(F)F)ccc2N2CCCC2)c1	none
O=C(OCC(COC(=O)c1cccnc1)(COC(=O)c1cccnc1)COC(=O)c1cccnc1)c1cccnc1	none (no result: GLP1R cytotox, GLP1R inv ag, VP16 counter, RORg inh)
Cc1cccc(NC(=O)c2cc(-c3ccc(C)s3)nc3ccccc23)n1	GLP1R inv ag 10µM
O=C(Cc1ccc(NC(=O)N2CCCCc3ccccc32)cc1)NCc1cccc(Br)c1	none (no result: VP16 counter, RORg inh, GLP1R ag)
COC(=O)c1[nH]c2ccc(C)cc2c1NC(=O)CN1CCN(Cc2ccccc2)CC1	GLP1R cytotox inconclusive, GLP1R inv ag inconclusive
COC(=O)c1sccc1S(=O)(=O)N1CCN(c2ccccc2OC)CC1	none (no result: VP16 counter, RORg inh, GLP1R ag)
Cc1ccc(C2CC(c3cccs3)=NN2C(=O)CSC2=NCCS2)cc1 (centres undefined)	GLP1R inv ag 4.5µM
CCOc1ccccc1NC(=S)Nc1ccccc1F	VP16 counter inconclusive, RORg inh 11.2µM
O=C(NNC1=NCCN1Cc1ccccc1)c1cccc(C(F)(F)F)c1	VP16 counter 11µM, RORg inh 3.2µM
CCCC1OC(c2cc3c(cc2Cl)OCO3)OCC1CC (centres undefined)	GLP1R inv ag 11µM (no result: VP16 counter, RORg inh)
